Source: PubChem BioAssay (several laboratories)
Hsp90 block: displaces geldanamycin probe from tumor Hsp90 | P07900 | NCI-N417 lysate Hsp90, Cy3B-geldanamycin FP displacement | inhibition, % at 30 µM | 64,000 tested, 0.35% active | AID 429;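 active = inhibition above 50%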
Cdc25B block: human M-phase inducer phosphatase 2 inhibition | inhibition, %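 (compounds tested at 10 µM final in the well)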 | recombinant Cdc25B, OMFP fluorescence Ex485/Em525 | P30305 | 65,000 tested, 0.1% active; in the data active = inhibition above about 50%
NADH coupling: inhibitors of enzymes used to reach an NAD/NADH endpoint; coupled PK/LDH NADH assays, four targets; IC50, µM (titrated, usually from 10 µM); 65,000 tested, 0.02% active; AID 774;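 active = single-dose screening hits from any of four coupled enzyme assays that gave an IC50 when retested across doses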;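 also: the DPM-DC format reads NADH fluorescence rather than 340 nm absorbance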
MKP-1 inh: blocks human MKP-1 phosphatase activity; P28562; inhibition, %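 (compounds tested at a single concentration somewhere between 10 and 100 µM)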; recombinant MKP-1, OMFP hydrolysis fluorescence; AID 374; 65,000 tested, 0.15% active;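 active = inhibition above about 50%, limit read from the data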
Target sequence (P28562 whole entry, looked up): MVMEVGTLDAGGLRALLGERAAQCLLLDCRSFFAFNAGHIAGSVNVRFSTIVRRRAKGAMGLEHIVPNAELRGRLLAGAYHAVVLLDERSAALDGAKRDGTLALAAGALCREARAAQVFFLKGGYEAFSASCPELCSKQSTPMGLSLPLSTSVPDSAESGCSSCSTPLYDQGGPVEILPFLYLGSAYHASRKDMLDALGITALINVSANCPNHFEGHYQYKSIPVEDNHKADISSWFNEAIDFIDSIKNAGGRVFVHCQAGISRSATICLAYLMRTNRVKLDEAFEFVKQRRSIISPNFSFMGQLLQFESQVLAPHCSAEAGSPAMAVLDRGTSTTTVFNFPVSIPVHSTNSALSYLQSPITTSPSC
Abs 340nm: compounds absorbing at 340 nm; compound absorbance at 340 nm, fold over control; fold change at 10 µM; 65,000 tested, under 10 active; AID 708;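 active = at 10 µM dose, initial 340 nm absorbance at least 2 fold that of control wells; inactive = change under 2 fold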;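 also: initial absorbance extrapolated from kinetic A340 decline of NADH oxidation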
Fluor 339 460: intrinsic fluorescence of library compounds, ex339/em460 – biochemical, MLSMR library, data from DPM-DC assay, artefact control, profiling panel. compound autofluorescence, ex339/em460 nm, NADH buffer; stronger effect = higher value; 1 = no-compound wells, NADH background. fluorescence fold increase at 10 µM. 65,000 tested, 5.5% active. AID 709;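 active = at 10 µM, mean starting fluorescence two-fold or more over control wells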;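 also: signal is the first read of a kinetic run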
Each line names hits and unclear results; the compound was inactive in the other large screens. Only some compounds are listed: those with a hit (about 5.7% of all), similar ones and a draw of the others.

COC(=O)C1(CCSC)NC(c2ccco2)C2C(=O)N(C)C(=O)C21 (configuration not stated)	none
Nc1c(C(=O)NCC2CCCO2)c2nc3ccccc3nc2n1/N=C/c1ccncc1 (configuration not stated)	none
Nc1ccccc1SCc1cn2cccnc2n1	none
N#Cc1nc(COc2cccc(Cl)c2)oc1N1CCCC1	none
CC1(NCC(O)COc2cccc3[nH]ccc23)CCC(C(C)(C)NC(=O)CBr)CC1 (configuration not stated)	none (no result: Cdc25B block, NADH coupling, MKP-1 inh, Abs 340nm, Fluor 339 460)
CC(SCC(=O)Nc1ccc(S(=O)(=O)N2CCCCC2)cc1)C(=O)O (configuration not stated)	none
CC(C)Cn1c(N)c(C(=O)NCC2CCCO2)c2nc3ccccc3nc21 (configuration not stated)	Fluor 339 460 2.11
COc1ccc2c(c1)[nH]c1c(=O)n(CCN(C)C)cnc12	none
CCCC(=O)Nc1cc(OC)c(OC)cc1C(=O)O	none
O=C(OCCN1C(=O)c2ccccc2C1=O)c1cc(=O)[nH]c2ccccc12	none
c1ccc(Cn2c(SCc3cn4cccnc4n3)nnc2-c2ccco2)cc1	Fluor 339 460 2.2
O=C(Nc1nc2nc(-c3ccccc3)cc(-c3ccccc3)n2n1)c1ccco1	Fluor 339 460 4
COc1ccccc1C1C=C(c2ccc(Cl)cc2)Nc2nc(N3C(=O)CCC3=O)nn21 (configuration not stated)	none
CC1(C)Cc2c(C#N)c(NC3CCCCC3)nc(-c3ccco3)c2CO1	Fluor 339 460 2.2
COc1ccc2[nH]c(=O)c(CN(Cc3ccc4c(c3)OCO4)C(C)=O)cc2c1	none
O=C(c1nc2n(n1)C(c1ccc(Cl)cc1)C=C(c1ccccc1)N2)N1CCOCC1 (configuration not stated)	none
CC(=O)Nc1nc2n(n1)C(c1ccccc1)C=C(c1ccccc1)N2 (configuration not stated)	none
Nc1c(C(=O)OCC2CCCO2)c2nc3ccccc3nc2n1C1CCCC1 (configuration not stated)	Fluor 339 460 3.84
COc1ccc(C2C=C(c3ccc(Br)cc3)Nc3nc(N4C(=O)CCC4=O)nn32)cc1 (configuration not stated)	Fluor 339 460 3.9
Nc1ccc2oc(-c3ccccn3)nc2c1	none
COc1ccc(C(O)C(CC(=O)NCCCOC(C)C)C(=O)NCCCOC(C)C)cc1OC (configuration not stated)	none
C=C(C)Cn1c(SCC(=O)O)nc2c1c(=O)[nH]c(=O)n2C	none
Cc1ccc(-n2nnc3c(SCC(=O)N4CCN(c5ccccc5)CC4)ncnc32)cc1	none
C=CCn1c(=O)n(CCOC)c(=O)c2sc3ccccc3c21	Fluor 339 460 2.4
COc1ccc(-c2nnc(NC(=O)C(C)C)o2)cc1	none
O=C(Nc1nc2n(n1)C(c1ccc(Cl)cc1)CC(c1ccc(Cl)cc1)N2)c1ccco1 (configuration not stated)	none
CCN(CC)CCN(Cc1cc2cc3c(cc2[nH]c1=O)OCCO3)C(=O)NC1CCCCC1	Fluor 339 460 3.8
COc1cc(=O)n(C)c2cc(N(C)C)ccc12	Fluor 339 460 4
COc1ccc(-c2nc(C#N)c(N3CC(C)OC(C)C3)o2)cc1OC (configuration not stated)	Fluor 339 460 2.1
O=C(NCc1ccccc1)c1n[nH]nc1-c1ccccc1O	none
CCOc1cc2[nH]c(=O)n(CCCN3CCCC3=O)c(=O)c2cc1OCC	Fluor 339 460 2.28
C=CCn1c(=S)[nH]c2ccccc2c1=O	none
CCOC(=O)Nc1ccc(S(=O)(=O)Nc2cc(C)on2)cc1	none
COc1ccc(CCN(Cc2cc3cc4c(cc3[nH]c2=O)OCO4)C(C)=O)cc1OC	Fluor 339 460 2.7
Nc1nc(NC(=O)c2ccco2)nn1-c1ccccc1	none
CCCCCOC(=O)c1cc(=O)[nH]c2ccccc12	Fluor 339 460 2
CC(=O)O[C@H]1C(=O)[C@@]2(C)C([C@H](OC(=O)c3ccccc3)[C@]3(O)C[C@H](OC(=O)[C@H](O)[C@@H](NC(=O)c4ccccc4)c4ccccc4)C(C)=C1C3(C)C)[C@]1(OC(C)=O)CO[C@@H]1C[C@@H]2O (some centres not stated)	none (no result: Cdc25B block, NADH coupling, MKP-1 inh, Abs 340nm, Fluor 339 460)
COc1ccc(OC)c(CC(NC(C)=O)C(=O)NC2CCN(c3nc(C)cc(C)c3C#N)CC2)c1 (configuration not stated)	Fluor 339 460 2.82
COc1ccc(-c2c3c(=O)n(C)c(=O)n(C)c3cn2C2CCCCC2)cc1	none
COCCN(Cc1cc2cc3c(cc2[nH]c1=O)OCO3)C(=O)c1cccs1	Fluor 339 460 2.7
Nc1ccc(-c2nc3ccc(-c4nc5ccccc5o4)cc3[nH]2)cc1	Fluor 339 460 3.68
CCc1ccc2[nH]c(=O)c(CN(CCN3CCCC3)C(=O)NC3CCCCC3)cc2c1	none
